# Unmarked numbers belong to inactive results. Results filed as inconclusive are left out. A call without a number means that no potency is given here. Activity calls are given as the source filed them. The call rests on the fitted dose curve; in most records, active means well fitted curve in the direction sought with a large enough effect in the repeat runs; inconclusive means weak or mixed curves; inactive means no such curve, though single readings can be large; an effect the other way counts as inactive or inconclusive.
# Tests used:
# [1] = qHTS RealTime-Glo MT Cell Viability Assay in HEK293 cells - 16 hour (AID 1224872); further: nearly all actives have a fitted effect of over 50% in size; further: potency means the concentration at half of the fitted maximal effect; on activity change, negative = cytotoxicity: top concentration of the series differs between compounds
# Summary of the method: (§1)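 Luminescence generated by NanoLuc from substrate produced by living HEK293 cells served as the viability signal. Each value reflects the reading at its stated time point during continuous 40 h compound exposure at 37 C.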
# [2] = qHTS RealTime-Glo MT Cell Viability Assay in HepG2 cells - 8 hour (AID 1224873); further: nearly all actives have a fitted effect of over 55% in size
# Summary of the method: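 HepG2 cells mixed with RealTime-Glo MT reagents (NanoLuc plus cell-permeant prosubstrate) were seeded at 600 cells/well, incubated 5 h at 37 C/5% CO2, then pinned with compounds in DMSO; nonlytic luminescence tracked viability during 40 h treatment.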
# [3] = A CellTox Green Cytotoxicity Assay to monitor cytotoxicity in HepG2 cells - 16 hour (AID 1224876); further: nearly all actives have a fitted effect of over 45% in size
# Summary of the method: (§2)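 Real-time, homogeneous cytotoxicity readout: dead-cell DNA staining by CellTox Green in HepG2 monolayers, fluorescence measured at timed intervals up to 40 h of continuous compound exposure.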
# [4] = qHTS RealTime-Glo MT Cell Viability Assay in HepG2 cells - 32 hour (AID 1224877); further: nearly all actives have a fitted effect of over 55% in size
# Summary of the method: (§3)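 Tox21 10K library screened in qHTS format on HepG2 cells carrying RealTime-Glo reagents. Compounds were added after a 5 h preincubation, and the luminescent signal from continuous culture was measured repeatedly during 40 h treatment.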
# [5] = A CellTox Green Cytotoxicity Assay to monitor cytotoxicity in HepG2 cells - 24 hour (AID 1224878); further: nearly all actives have a fitted effect of over 45% in size
# Summary of the method: as §2
# [6] = A CellTox Green Cytotoxicity Assay to monitor cytotoxicity in HepG2 cells - 40 hour (AID 1224879); further: nearly all actives have a fitted effect of over 40% in size
# Summary of the method: as §2
# [7] = qHTS RealTime-Glo MT Cell Viability Assay in HEK293 cells - 0 hour (AID 1224880); further: top concentration of the series differs between compounds; nearly all actives have a fitted effect of over 45% in size
# Summary of the method: (§4)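 Nonlytic bioluminescent viability monitoring. HEK293 at 600 cells/well with reagent; 5 h settle; compound transfer by pintool; plates held at 37 C and read at set time points.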
# [8] = A CellTox Green Cytotoxicity Assay to monitor cytotoxicity in HepG2 cells - 0 hour (AID 1224882); further: nearly all actives have a fitted effect of over 35% in size
# Summary of the method: as §2
# [9] = A CellTox Green Cytotoxicity Assay to monitor cytotoxicity in HepG2 cells - 32 hour (AID 1224883); further: nearly all actives have a fitted effect of over 50% in size
# Summary of the method: as §2
# [10] = A CellTox Green Cytotoxicity Assay to monitor cytotoxicity in HEK293 cells - 8 hour (AID 1224884); further: nearly all actives have a fitted effect of over 35% in size
# Summary of the method: (§5)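 Cytotoxicity was tracked continuously in HEK293 cells by a DNA-binding dye excluded from viable cells. Compounds were transferred in DMSO 5 h after seeding; fluorescence was recorded at intervals up to 40 h.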
# [11] = qHTS RealTime-Glo MT Cell Viability Assay in HepG2 cells - 16 hour (AID 1224885); further: nearly all actives have a fitted effect of over 50% in size
# Summary of the method: as §3
# [12] = qHTS RealTime-Glo MT Cell Viability Assay in HEK293 cells - 24 hour (AID 1224886); further: nearly all actives have a fitted effect of over 50% in size; further: potency means the concentration at half of the fitted maximal effect; on activity change, negative = cytotoxicity: top concentration of the series differs between compounds
# Summary of the method: as §1
# [13] = qHTS RealTime-Glo MT Cell Viability Assay in HEK293 cells - 8 hour (AID 1224887); further: nearly all actives have a fitted effect of over 50% in size; further: potency means the concentration at half of the fitted maximal effect; on activity change, negative = cytotoxicity: top concentration of the series differs between compounds
# Summary of the method: as §4
# [14] = A CellTox Green Cytotoxicity Assay to monitor cytotoxicity in HEK293 cells - 16 hour (AID 1224888); further: nearly all actives have a fitted effect of over 35% in size
# Summary of the method: as §5
# [15] = qHTS RealTime-Glo MT Cell Viability Assay in HepG2 cells - 0 hour (AID 1224889); further: nearly all actives have a fitted effect of over 50% in size
# Summary of the method: as §3
# [16] = A CellTox Green Cytotoxicity Assay to monitor cytotoxicity in HepG2 cells - 8 hour (AID 1224890); further: nearly all actives have a fitted effect of over 45% in size
# Summary of the method: as §2
# [17] = qHTS assay to identify small molecule antagonists of the estrogen receptor alpha (ER-alpha) signaling pathway using the BG1 cell line in the presence of 0.1 nM 17-beta-estradiol - cell viability counter screen (AID 1259241); further: nearly all actives have a fitted effect of over 40% in size; further: potency means the concentration at half of the fitted maximal effect
# Summary of the method: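 Live-cell protease activity (CellTiter-Fluor fluorescence, 30 min) was read in the same wells after VM7Luc4E2 cells had been exposed to compounds with 0.1 nM 17beta-estradiol for 22 hr at 37C.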
# [18] = qHTS RealTime-Glo MT Cell Viability Assay in HEK293 cells - 40 hour (AID 1224874); conditions: RealTime-Glo luminescence; max response: hits give low values; further: nearly all actives have a fitted effect of over 50% in size
# Summary of the method: as §4
# [19] = A CellTox Green Cytotoxicity Assay to monitor cytotoxicity in HEK293 cells - 24 hour (AID 1224875)
# Summary of the method: as §5
# [20] = A CellTox Green Cytotoxicity Assay to monitor cytotoxicity in HEK293 cells - 32 hour (AID 1224881); further: nearly all actives have a fitted effect of over 40% in size
# Summary of the method: as §5
smiles,measurement,setting,value
O=c1oc2cc(O)ccc2c2oc3cc(O)ccc3c12,Potency,[1],21 µM (active)
same,Potency,[2],inactive
same,Potency,[3],inactive
same,Potency,[4],inactive
same,Potency,[5],inactive
same,Potency,[6],inactive
same,Potency,[7],inactive
same,Potency,[8],inactive
same,Potency,[9],inactive
same,Potency,[10],inactive
same,Potency,[11],inactive
same,Potency,[12],21 µM (active)
same,Potency,[13],16.7 µM (active)
same,Potency,[14],inactive
same,Potency,[15],inactive
same,Potency,[16],inactive
same,Potency,[17],inactive
COC(=O)c1ccccc1OC,Potency,[1],inactive
same,max response,[18],2.19%
same,Potency,[19],inactive
same,Potency,[3],inactive
same,Potency,[4],inactive
same,Potency,[5],inactive
same,Potency,[6],inactive
same,Potency,[7],inactive
same,Potency,[20],inactive
same,Potency,[8],inactive
same,Potency,[9],inactive
same,Potency,[10],inactive
same,Potency,[11],inactive
same,Potency,[12],inactive
same,Potency,[15],inactive
same,Potency,[16],inactive
same,Potency,[17],inactive
O=S(=O)(O)c1ccccc1/C=C/c1ccc(-c2ccc(/C=C/c3ccccc3S(=O)(=O)O)cc2)cc1,Potency,[1],inactive
same,max response,[18],3.02%
same,Potency,[19],inactive
same,Potency,[3],inactive
same,Potency,[4],inactive
same,Potency,[5],inactive
same,Potency,[6],inactive
same,Potency,[7],inactive
same,Potency,[20],inactive
same,Potency,[8],inactive
same,Potency,[9],inactive
same,Potency,[10],inactive
same,Potency,[11],inactive
same,Potency,[13],inactive
same,Potency,[14],inactive
same,Potency,[15],inactive
same,Potency,[16],inactive
O=[N+]([O-])c1ccc(O)cc1C(F)(F)F,Potency,[1],inactive
same,Potency,[2],inactive
same,Potency,[19],inactive
same,Potency,[3],inactive
same,Potency,[5],inactive
same,Potency,[20],inactive
same,Potency,[8],inactive
same,Potency,[9],inactive
same,Potency,[10],inactive
same,Potency,[11],inactive
same,Potency,[13],inactive
same,Potency,[14],inactive
same,Potency,[15],inactive
same,Potency,[16],inactive
same,Potency,[17],48.6 µM (active)
Nc1nc2c(ncn2COCCO)c(=O)[nH]1,Potency,[1],inactive
same,Potency,[2],inactive
same,Potency,[19],inactive
same,Potency,[3],inactive
same,Potency,[4],inactive
same,Potency,[5],inactive
same,Potency,[6],inactive
same,Potency,[20],inactive
same,Potency,[8],inactive
same,Potency,[9],inactive
same,Potency,[10],inactive
same,Potency,[11],inactive
same,Potency,[12],inactive
same,Potency,[13],inactive
same,Potency,[14],inactive
same,Potency,[15],inactive
same,Potency,[16],inactive
same,Potency,[17],inactive
CCCNCCC,Potency,[1],inactive
same,Potency,[2],inactive
same,Potency,[19],inactive
same,Potency,[3],inactive
same,Potency,[4],inactive
same,Potency,[5],inactive
same,Potency,[6],inactive
same,Potency,[7],inactive
same,Potency,[8],inactive
same,Potency,[9],inactive
same,Potency,[10],inactive
same,Potency,[11],inactive
same,Potency,[12],inactive
same,Potency,[13],inactive
same,Potency,[14],inactive
same,Potency,[15],inactive
same,Potency,[16],inactive
CCCCCCC1CCCC(=O)O1 (stereo not given),Potency,[1],inactive
same,Potency,[2],inactive
same,Potency,[19],inactive
same,Potency,[3],inactive
same,Potency,[4],inactive
same,Potency,[5],inactive
same,Potency,[6],inactive
same,Potency,[20],inactive
same,Potency,[8],inactive
same,Potency,[9],inactive
same,Potency,[11],inactive
same,Potency,[13],inactive
same,Potency,[14],inactive
same,Potency,[15],inactive
same,Potency,[16],inactive
same,Potency,[17],inactive
C[C@H]1NCc2cc(-c3ccc4c(=O)c(C(=O)O)cn(C5CC5)c4c3OC(F)F)ccc21,"activity change, negative = cytotoxicity",[1],-1.72% [at 15.8 µM]
same,max response,[18],-6.6%
same,activity change,[19],"-2.55% [at 15.8 µM, hits give high values]"
same,cytotoxicity increase,[3],1.43% [at 15.8 µM]
same,"activity change, negative = cytotoxic",[4],-0.83% [at 15.8 µM]
same,cytotoxicity,[5],1.74% [at 15.8 µM]
same,cytotoxicity increase,[6],1.86% [at 15.8 µM]
same,"activity change, negative = cytotoxicity",[7],-10.2% [at 15.8 µM]
same,cytotoxicity,[8],-0.836% [at 15.8 µM]
same,cytotoxicity increase,[9],-4.67% [at 15.8 µM]
same,cytotoxicity increase,[10],-4.13% [at 15.8 µM]
same,"activity change, negative = cytotoxic",[11],-14.5% [at 15.8 µM]
same,"activity change, negative = cytotoxicity",[13],-3.93% [at 15.8 µM]
same,activity change,[14],"-0.109% [at 15.8 µM, hits give high values]"
same,"activity change, negative = cytotoxicity",[15],-7.36% [at 15.8 µM]
same,cytotoxicity increase,[16],1.89% [at 15.8 µM]
same,"activity change, negative = cytotoxicity",[17],-0.503% [at 19 µM]
C=C(CC)C(=O)c1ccc(OCC(=O)O)c(Cl)c1Cl,Potency,[1],inactive
same,Potency,[2],inactive
same,Potency,[3],inactive
same,Potency,[4],inactive
same,Potency,[5],inactive
same,Potency,[6],inactive
same,Potency,[7],inactive
same,Potency,[20],inactive
same,Potency,[8],inactive
same,Potency,[9],inactive
same,Potency,[10],inactive
same,Potency,[11],inactive
same,Potency,[13],inactive
same,Potency,[14],inactive
same,Potency,[15],inactive
same,Potency,[16],inactive
same,Potency,[17],inactive
CCC(=O)OC(=O)CC,Potency,[1],inactive
same,max response,[18],0.495%
same,Potency,[19],inactive
same,Potency,[3],inactive
same,Potency,[4],inactive
same,Potency,[5],inactive
same,Potency,[6],inactive
same,Potency,[7],inactive
same,Potency,[20],inactive
same,Potency,[8],inactive
same,Potency,[9],inactive
same,Potency,[10],inactive
same,Potency,[11],inactive
same,Potency,[12],inactive
same,Potency,[13],inactive
same,Potency,[15],inactive
same,Potency,[16],inactive
same,Potency,[17],inactive
CCCCCCCCCCCCOC(=O)c1ccc(O)cc1,Potency,[1],44 µM (active)
same,Potency,[2],inactive
same,Potency,[19],inactive
same,Potency,[3],inactive
same,Potency,[4],inactive
same,Potency,[5],inactive
same,Potency,[6],inactive
same,Potency,[7],inactive
same,Potency,[20],inactive
same,Potency,[8],inactive
same,Potency,[9],inactive
same,Potency,[10],inactive
same,Potency,[11],inactive
same,Potency,[14],inactive
same,Potency,[15],inactive
same,Potency,[16],inactive
COc1c(C)c2c(c(O)c1C/C=C(\C)CCC(=O)OCCN1CCOCC1)C(=O)OC2,Potency,[1],inactive
same,Potency,[2],inactive
same,Potency,[3],inactive
same,Potency,[4],inactive
same,Potency,[5],inactive
same,Potency,[6],inactive
same,Potency,[7],inactive
same,Potency,[20],inactive
same,Potency,[8],inactive
same,Potency,[9],inactive
same,Potency,[10],inactive
same,Potency,[11],inactive
same,Potency,[12],inactive
same,Potency,[13],inactive
same,Potency,[14],inactive
same,Potency,[15],inactive
same,Potency,[16],inactive
same,Potency,[17],inactive
O=C1NC(=O)[C@@H]2CC=CC[C@H]12,Potency,[1],inactive
same,Potency,[2],inactive
same,Potency,[19],inactive
same,Potency,[3],inactive
same,Potency,[4],inactive
same,Potency,[5],inactive
same,Potency,[7],inactive
same,Potency,[20],inactive
same,Potency,[8],inactive
same,Potency,[10],inactive
same,Potency,[11],inactive
same,Potency,[13],inactive
same,Potency,[15],inactive
same,Potency,[16],inactive
same,Potency,[17],inactive
C=Cc1cccc(C)c1,Potency,[1],inactive
same,Potency,[2],inactive
same,Potency,[3],inactive
same,Potency,[5],inactive
same,Potency,[6],inactive
same,Potency,[7],inactive
same,Potency,[20],inactive
same,Potency,[8],inactive
same,Potency,[9],inactive
same,Potency,[10],inactive
same,Potency,[11],inactive
same,Potency,[12],inactive
same,Potency,[13],inactive
same,Potency,[14],inactive
same,Potency,[15],inactive
same,Potency,[16],inactive
same,Potency,[17],inactive

# — PubChem BioAssay (Tox21)
